An excerpt weighted towards active compounds, which were near 4.1% of everything screened.
CFTR F508del cor: correctors of CFTR F508del function in bronchial epithelial cells | activity (quench increase), % at 7.58 µM | CFBE cells, YFP halide quenching; stimulated with forskolin plus potentiator P3; % fluorescence drop versus neutral controls | 0.36% of 350,000 active;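 active means mean added fluorescence quench of at least 8% versus neutral control, with both replicates also reaching 8%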;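 further: cells transiently co-express mutant CFTR-F508del with the halide-sensitive YFP; corrector assay measuring rescue of mutant channel to the surface after 24 h compound exposure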
Casp6 inh: caspase-6 (human) enzyme inhibition; purified caspase-6, Z-VEID-R110 cleavage fluorescence; inhibition, % at 12.5 µM; 0.53% of 350,000 active;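 active means mean inhibition across replicates at least about 35%, with every replicate also reaching that limit, limit read from the data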;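 further: 0% = median of neutral control wells and 100% = no fluorescence left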
Target sequence (P55212 24-179 limits assumed): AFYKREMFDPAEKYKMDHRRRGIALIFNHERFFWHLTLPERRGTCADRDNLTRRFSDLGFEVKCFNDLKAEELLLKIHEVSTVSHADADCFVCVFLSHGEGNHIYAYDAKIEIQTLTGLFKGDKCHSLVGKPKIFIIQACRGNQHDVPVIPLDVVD
Target sequence (P55212 194-293 limits assumed): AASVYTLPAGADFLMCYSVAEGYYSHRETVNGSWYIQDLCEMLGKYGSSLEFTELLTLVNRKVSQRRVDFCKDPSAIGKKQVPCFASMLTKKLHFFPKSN
Env fusion inh: blocks HIV Env-driven cell-cell fusion. HeLa-JRFL Env/CEM21 cell fusion, luciferase. inhibition, % at 12.3 µM. 1.1% of 360,000 active;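 active means mean replicate inhibition score of at least 50 and every replicate individually at or above 50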;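 further: 0% = plate neutral controls and 100% = maraviroc near 300 nM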
PglD inh: blocks C. jejuni PglD acetyltransferase activity | purified PglD enzyme, DTNB colorimetric CoA detection | 0.098% of 360,000 active | AID 602405 | inhibition, % at 12.5 µM; in the data active means inhibition above about 16%, passing the limit was not always enough
ALR inh: blocks human ALR sulfhydryl oxidase activity; 3.8% of 290,000 active; AID 485317; purified ALR, DTT oxidation, H2O2 HRP-luminol luminescence; inhibition, % (concentration not given with the values);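 active means mean replicate inhibition above about 79%, with every replicate also reaching it, limit read from the data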
Target sequence (P55789 whole entry, looked up): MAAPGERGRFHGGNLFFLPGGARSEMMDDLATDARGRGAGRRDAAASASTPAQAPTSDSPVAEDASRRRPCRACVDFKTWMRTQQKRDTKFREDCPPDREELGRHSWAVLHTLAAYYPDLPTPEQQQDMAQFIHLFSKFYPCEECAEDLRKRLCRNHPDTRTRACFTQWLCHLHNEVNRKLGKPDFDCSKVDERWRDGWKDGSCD
NSD2 inh: blocks human histone methyltransferase NSD2; O96028; NSD2 peptide methylation, AlphaScreen, 120 min; inhibition, % at 12.5 µM; 0.54% of 310,000 active; AID 743445; in the data active means inhibition above about 50%
An asterisk follows results filed as active; . = not tested or not shown; [ ] = another dose, or the depositor's remark.

SMILES | CFTR F508del cor | Casp6 inh | Env fusion inh | PglD inh | ALR inh | NSD2 inh
O=C(CSc1n[nH]c(-c2ccco2)n1)Nc1ccccc1F | 1 | 46* | 2 | -1 | . | 2
NC(=O)c1c(NC(=O)CSc2nnc(-c3ccco3)n2-c2ccccc2)sc2c1CCC2 | . | . | -11 | 0 | 97* | .
CC(=O)N(C)C[C@@H]1Oc2cc(C3=CCCCC3)ccc2S(=O)(=O)N([C@H](C)CO)C[C@@H]1C | -3 | . | 6[16.7 µM] | . | . | .
O=C(c1cccc2ccccc12)n1nnc2ccccc21 | . | . | . | . | 94* | .
CNC(=O)C[C@H]1CC[C@H]2[C@H](COc3ccc(NC(=O)Nc4cccc(Cl)c4)cc3C(=O)N2C)O1 | -3 | 2 | -17[16.7 µM] | 2 | . | .
CC(C)(O)c1ccc2c(c1)CCC1C(C)(C(=O)O)CCCC21C (stereo unspecified) | -1 | 10 | . | 7 | -20 | .
COc1cc(C(=O)OCCCN2CCOCC2)ccc1O | 0 | -2 | -10 | 1 | 99* | 1
COC(=O)Cc1[nH]n(-c2nc3ccccc3s2)c(=O)c1C(C)=Nc1ccc(C)cc1 | -3 | 3 | 40 | . | 98* | 0
Cc1cc(C)n(Cc2ccc(NC(=O)c3ccc(COc4ccccc4Br)cc3)cc2)n1 | . | . | 79* | 4 | -27 | -3
CC(C)c1ccc(N(C(=O)c2csnn2)C(C(=O)NC2CCCC2)c2ccncc2)cc1 (stereo unspecified) | 0 | 2 | 77* | 3 | 40 | 45
C[C@H](CO)N1C[C@H](C)[C@@H](CN(C)C(=O)c2ccccc2)Oc2ncc(C3=CCCCC3)cc2C1=O | -1 | -2 | -13[16.7 µM] | 11 | . | .
COc1ccc(CN(C)C[C@H]2OCCCC[C@@H](C)Oc3ccc(NS(=O)(=O)c4cccs4)cc3C(=O)N([C@@H](C)CO)C[C@H]2C)cc1 | 3 | -3 | 21[16.7 µM] | 0 | . | .
Cc1ccc(S(=O)(=O)N(C)C[C@H]2Oc3ncc(-c4ccncc4)cc3C(=O)N([C@H](C)CO)C[C@H]2C)cc1 | 3 | 1 | 4[16.7 µM] | 3 | . | .
COC(=O)[C@H]1[C@H](CO)[C@H]2Cn3c(ccc(-c4ccccc4)c3=O)[C@H]2N1CCc1ccccc1 | 0 | 0 | . | 1 | . | .
COc1ccc(Br)cc1C=NNS(=O)(=O)c1ccc(C)cc1 | 5 | -2 | -111 | 2 | . | -3
Cc1cc(C(=O)CSc2nnnn2-c2ccc(O)cc2)c(C)n1C | 2 | 4 | -5 | . | 89* | -1
CC(C)(C)c1ccc(C(=O)Nc2nnc(Cc3c[nH]c4ccccc34)s2)cc1 | 0 | . | 6 | 0 | 2 | 0
N#Cc1c(N)c(C(=O)c2ccccc2)n2c1CCC2 | . | . | -25 | 5 | 92* | 1
CCCCc1c(O)nc(SCC(=O)Nc2ccc(C)cc2)n(-c2ccc(OC)cc2)c1=O | 4 | 6 | -17 | 0 | 99* | -2
CC(=O)c1c(C)oc2c1cc(O)c1ccccc12 | -1 | -5 | 21 | . | . | .
CCC(=O)N(C)C[C@H]1Oc2cc(/C=C/c3ccccc3)ccc2S(=O)(=O)N([C@@H](C)CO)C[C@H]1C | -5 | 6 | 59*[16.7 µM] | 1 | . | .
O=C1OC(Nc2cc(Br)cc3cccnc23)c2ccccc21 (stereo unspecified) | -4 | 40* | . | -3 | 20 | 104*
COc1ccc(S(=O)(=O)N(C)C[C@H]2Oc3ccc(NC(=O)C4CCCCC4)cc3CC(=O)N([C@@H](C)CO)C[C@@H]2C)cc1 | 0 | -2 | 10[16.7 µM] | 0 | . | .
O=C(CSc1nnc(SCc2ccccc2)s1)N/N=C/C=C\c1ccco1 | -3 | 16 | 7 | . | 97* | 5
Cc1ccccc1CCNC(=O)c1ccc(Cl)c(S(=O)(=O)N2CC(C)OC(C)C2)c1 (stereo unspecified) | 4 | 2 | 59* | -4 | . | 1
SMILES | CFTR F508del cor | Casp6 inh | Env fusion inh | PglD inh | ALR inh | NSD2 inh
CCCOc1ccccc1NC(=O)c1c(-c2ccccc2)noc1C | 0 | 0 | 65* | -3 | . | .
COc1ccc2c3c(n(C)c2c1)[C@H](CO)N(C(=O)Cc1ccccc1)CC31CN(C(C)=O)C1 | -1 | . | . | . | . | .
C[C@@H]1CN([C@H](C)CO)C(=O)Cc2cc(NS(=O)(=O)c3ccc(Cl)cc3)ccc2O[C@H]1CN(C)C | 0 | 2 | . | -1 | . | .
Cc1nnc(SCC(=O)c2ccc(Cl)cc2)n(N)c1=O | -2 | 6 | -30 | . | 99* | -5
CCCn1c(-c2cc(OC)c(OC)c(OC)c2)nc2nc3ccccc3nc21 | . | . | -82 | -6 | 17 | -6
COc1cc(/C=C(/NC(=O)c2ccccc2)C(=O)Nc2ccccc2)c([N+](=O)[O-])cc1OC | . | . | -54 | 4 | -8 | 1
CCCNC(=O)[C@@H]1[C@@H](CO)[C@@H]2Cn3c(ccc(C4=CCCC4)c3=O)[C@@H]2N1CCC | 0 | -1 | . | -8 | . | .
O=C(CN1CCCCC1)NNc1nc(-c2ccccc2)c2cc(Br)ccc2n1 | 0 | 1 | -5 | 0 | 90* | -1
CCc1ccc(N(C(=O)Cn2nnc(-c3ccccc3)n2)C(C(=O)NC2CCCCC2)c2ccccn2)cc1 (stereo unspecified) | . | . | 80* | 4 | -9 | .
COc1ccc(C(=O)NCC(c2ccco2)N2CCc3ccccc32)cc1 (stereo unspecified) | 12* | -1 | 38 | . | 43 | -4
CCCNC(=O)C[C@H]1C[C@@H]2c3cc(NC(=O)Nc4ccc(F)cc4)ccc3O[C@@H]2[C@@H](CO)O1 | -3 | 2 | 7[16.7 µM] | 2 | . | .
Nc1nc(-c2ccco2)c(-c2ccco2)s1 | . | . | . | . | -13 | 4
c1ccc2c(c1)N1CCCN=C1N2CCN1CCCCC1 | 8.9* | -37 | -8 | . | -6 | -7
COc1ccc(C(=O)NC(=S)NNC(=O)COc2ccccc2)cc1 | -1 | -1 | 4 | . | 98* | -4
Cc1ccc(S(=O)(=O)NNC(=O)C(=O)NNc2ccccn2)cc1 | . | . | . | 2 | 95* | 1
O=C(C[C@H]1CC[C@H]2[C@@H](COC[C@H](O)CN2Cc2ccc3c(c2)OCO3)O1)N1CCCCC1 | 2 | . | -5[16.7 µM] | -2 | . | .
CO[C@@H]1CN(C)C(=O)c2cc(NS(C)(=O)=O)ccc2OC[C@@H](C)NC[C@H]1C | 1 | -5 | -11[16.7 µM] | 3 | . | .
Cn1nc(C(=O)Nc2cccc(S(=O)(=O)N3CCCC3)c2)c2ccccc2c1=O | -5 | -2 | . | -1 | 2 | 2
N=C(N)SCc1cn2ccccc2n1 | . | . | 7 | . | 98* | 6
COCC#Cc1cnc2c(c1)C(=O)N([C@H](C)CO)C[C@@H](C)[C@@H](CN(C)Cc1ccccc1)O2 | 1 | -2 | -4[16.7 µM] | -5 | . | .
